# Measured values taken from PubChem BioAssay (Tox21).
# Inconclusive results are not listed. Unmarked numbers belong to inactive results. Active and inactive are the calls of the source. The call rests on the fitted dose curve; in most records, active means well fitted inhibition curve with a large enough effect in the repeat runs; inconclusive means weak or mixed curves; inactive means no such curve, though single readings can be large or run the other way.
# Assay: qHTS assay to identify small molecule antagonists of the thyroid receptor (TR) signaling pathway (AID 743065); further: nearly all actives have a fitted effect of over 55% in size
# Settings: GH3.TRE-Luc, T3-stimulated luciferase inhibition, 23.5 h; series mostly up to 70.3 µM; activity, negative = inhibition: at the top concentration
# Description: U.S. Tox21 Program National Center for Advancing Translational Sciences [NCATS] NIH Chemical Genomics Center [NCGC] U.S. Environmental Protection Agency [EPA] National Institutes of Environmental Health Sciences [NIEHS] National Toxicology Program [NTP] U.S. Food and Drug Administration [FDA] Tox21 Assay Overview: Thyroid receptor (TR), a nuclear hormone receptor, plays an important role in development, proliferation, differentiation, metabolism, brain function, and cardiovascular system. […] To profile the Tox21 10K compound library in TR signaling, a cell-based GH3-TRE-Luc assay (GH3.TRE-Luc cell line, developed by the laboratory of Dr. Albertinka J. Murk, Wageningen University) was used to measure the inhibition of TR. GH3 (rat pituitary tumor) cells stably expressing a TR activity sensor consisting of two TR response elements and a luciferase reporter gene.
# Tox21 Assay Protocol Summary: GH3.TRE-Luc cells were dispensed at 1500 cells/4 uL/well into 1536-well white solid bottom plates using a Multidrop Combi dispenser (Thermo Fisher Scientific Inc., Waltham, MA). After the assay plates were incubated at 37 C for 4 hours, 23 nL of library compound or DMSO controls was transferred to the assay plates by a pintool station (Kalypsys, San Diego, CA), followed by addition of 1 ul of T3 (1 nM, final concentration in the wells) to stimulate TR transactivation. The assay plates were incubated at 37 C for 23.5 h, and then 1 uL of CellTiter-Fluor reagent (Promega, Madision, WI) of measuring cytotoxicity was added to each well using a Bioraptr Flying Reagent Dispenser (FRD) workstation (Beckman Coulter, Indianapolis, IN, USA). The plates were incubated at 37 C and 5% CO2 for additional 30 min, and fluorescence intensity was measured by a ViewLux plate reader (PerkinElmer, Shelton, CT). For measuring luciferase reporter gene activity, 4 uL of ONE-Glo Luciferase Assay reagent (Promega) was added to each well using a Bioraptr FRD (Beckman Coulter), followed by 30 min incubation at room temperature. The luminescence intensity of plates was recorded by a ViewLux plate reader (PerkinElmer, Shelton, CT).
# On the % scale 0 is the no-effect control and ±100 the full control effect; potency means the concentration at half of the fitted maximal effect.
Structure (SMILES),"activity, negative = inhibition",Potency
O=C(Cn1ccnc1[N+](=O)[O-])NCCO,7.41%,
CC[N+](CC)(CCNC(=O)C(=O)NCC[N+](CC)(CC)Cc1ccccc1Cl)Cc1ccccc1Cl,8.04%,
CC(=O)OCC[N+](C)(C)C,11.3%,
COC(=O)CCS,-0.865%,
Brc1cc(Br)c(Oc2cc(Br)c(Br)cc2Br)cc1Br,-6.72%,
C[C@H]1c2cccc(O)c2C(O)=C2C(=O)[C@]3(O)C(O)=C(C(N)=O)C(=O)[C@@H](N(C)C)[C@@H]3[C@@H](O)[C@@H]21,13.2%,
COc1cc(C(=O)NC2CCN(C)CC2)ccc1Nc1ncc2c(n1)N(C1CCCC1)CC(F)(F)C(=O)N2C,,0.0628 µM (active)
CCCCCCCCCCCCCCN(CCO)CCO,,17.2 µM (active)
N#CCc1ccc(Cl)cc1Cl,-4.24%,
COc1cc(C(=O)NCCCCCC(=O)O)cc(OC)c1OC,6.34%,
Cc1ccc2c(Br)cc(Br)c(O)c2n1,,18.8 µM (active)
c1ccc2sc(SN(C3CCCCC3)C3CCCCC3)nc2c1,,21.4 µM (active)
CC(C)(c1ccccc1)c1ccccc1,14.1%,
CCC=CC#N,5.74%,
Cc1cc(=O)c2c(O)c3c(O)cc(=O)c4c3c3c(cc(O)c1c23)C(C)(C)C=4O,,0.596 µM (active)
CCC(C)(C)OC,3.97%,
NC1[C@H]2CN(c3nc4c(cc3F)c(=O)c(C(=O)O)cn4-c3ccc(F)cc3F)C[C@@H]12 (stereo not given in full),,9.44 µM (active)
Cc1cc(C)c(N)cc1C,12.2%,
OC[C@H]1O[C@@H](n2cnc3c(=S)nc[nH]c32)[C@H](O)[C@@H]1O,,23.7 µM (active)
CN1CCCC(n2nc(Cc3ccc(Cl)cc3)c3ccccc3c2=O)CC1 (stereo not given),,21.1 µM (active)

Structure (SMILES),"activity, negative = inhibition",Potency
COc1ncnc(NS(=O)(=O)c2ccc(N)cc2)c1OC,3.5%,
CCC(OCCCOC)OC(C)=O (stereo not given),0.264% [at 95 µM],
Clc1ccc(Nc2nnc(Cc3ccncc3)c3ccccc23)cc1,,13.3 µM (active)
CCCCCC#CC(=O)OC,3.99%,
c1ccc(C[n+]2cccc3ccccc32)cc1,-0.0098%,
C=COCC(C)C,6.18% [at 95 µM],
CC1(C)[C@H](C(=O)O)N2C(=O)C[C@H]2S1(=O)=O,-3.27%,
CC1CC(OC(=O)C(O)c2ccccc2)CC(C)(C)N1C (stereo not given),,inactive
O=C1c2ccccc2C(=O)C1(O)O,,54.8 µM (active)
NCCNCCO,-1.38% [at 95 µM],
CCCCN1CCCC1C(=O)Nc1c(C)cc(C)cc1C (stereo not given),-22.3%,
C1C[C@@H]2[C@H]3CC[C@H](C3)[C@@H]2C1,-5.64%,
CN1C[C@H](C(=O)N[C@]2(C)O[C@@]3(O)[C@@H]4CCCN4C(=O)[C@H](Cc4ccccc4)N3C2=O)C[C@@H]2c3cccc4[nH]cc(c34)C[C@H]21,,26.6 µM (active)
C=CC(=O)[O-].C=CC(=O)[O-].[Zn+2],36.8%,
CC1(C)S[C@@H]2[C@H](NC(=O)C(c3ccccc3)S(=O)(=O)O)C(=O)N2[C@H]1C(=O)O (stereo not given in full),-0.598%,
O[C@@H]1CO[C@H]2[C@@H]1OC[C@@H]2O,0.45%,
CC(O)c1ccccc1 (stereo not given),-1.74% [at 95 µM],
CC(C)(O)c1ccc(CNC(=O)c2cccnc2Oc2ccc3nonc3c2)cc1,-11.6%,
Cc1cccc(N(C)C(=S)Oc2ccc3c(c2)CCC3)c1,-19.6%,
CCCCCCCC/C=C\CCCCCCCCO,4.11%,
